{"source": "PubChem BioAssay (NCATS)", "note": "Records with an inconclusive call do not appear. Unmarked numbers belong to inactive results. Activity calls are given as the source filed them. Calls follow the shape of the dose curve; as a rule, active = well fitted curve in either direction with a large enough effect (not every such curve was filed as active); inconclusive = small, poorly fitted or top-dose-only effect, or another doubt; inactive = flat fitted curve, though single readings scatter. % is scaled to controls: 0 for no effect and ±100 for the full control effect."}
{"experiment": "NFAT Signaling Pathway (AID 444);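 also: carbachol stimulus at about its EC50 of 1 µM final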", "conditions": "Jurkat NFAT-bla M1, carbachol, beta-lactamase ratio, 5 h; at 7.69 µM (top of the series) unless noted", "method_in_brief": "(§1)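 Jurkat cells with NFAT-driven β-lactamase reporter and co-expressed M1 receptor, stimulated with carbachol (final 1 uM, ~EC50), compound titration, 5 h at 37 °C. CCF4 loaded 1 h at RT; 460/530 nm ratio gave %activity and AC50.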"}
{"molecule": "NCCNc1ncnc2ccc(Cl)cc12", "activity change, negative = inhibition": "-9.27%"}
{"molecule": "O=C(NCCO)c1ccc(Cl)cc1", "activity change, negative = inhibition": "9.91%"}
{"molecule": "O=c1cc(CF)[nH]c(=S)[nH]1", "activity change, negative = inhibition": "5.97%"}
{"molecule": "c1ccc2cc(-c3cc(-c4cc(-c5ccc6ccccc6c5)on4)no3)ccc2c1", "activity change, negative = inhibition": "1.2%"}
{"molecule": "CN(C)CN1C(=O)S/C(=C2/C(=O)N(CN(C)C)c3ccccc32)C1=O", "activity change, negative = inhibition": "9.46%"}
{"molecule": "NC(=O)c1ncn([C@@H]2O[C@@H](CO)[C@@H](O)[C@H]2O)n1", "activity change, negative = inhibition": "17% [at 38 µM]"}
{"molecule": "O=C(O)/C(=C\\c1ccccc1)c1ccccc1", "activity change, negative = inhibition": "1.44%"}
{"molecule": "NCCCc1ccc2oc3ccccc3c2c1", "activity change, negative = inhibition": "14.4%"}
{"molecule": "N=c1ccn2c(n1)O[C@@H]1[C@@H](O)[C@H](CO)O[C@H]12", "activity change, negative = inhibition": "-5.26% [at 38 µM]"}
{"molecule": "CN(C)c1ccc(-c2nc(N3CCNCC3)c3ccccc3n2)cc1", "activity change, negative = inhibition": "5.32%"}
{"molecule": "CN1[C@@H]2CC[C@H]1CC(OC(=O)[C@@H](CO)c1ccccc1)C2", "note": "(some centres undefined)", "activity change, negative = inhibition": "-38.1% [at 17.2 µM] (active)"}
{"molecule": "CN1C[C@H](c2ccccc2)C(O)([C@]2(c3ccccc3)CN(C)C[C@@H](c3ccccc3)C2=O)[C@H](c2ccccc2)C1", "note": "(some centres undefined)", "activity change, negative = inhibition": "-6.86%"}
{"molecule": "C[N+](C)(C)/N=C\\c1ccc(O)c(O)c1", "activity change, negative = inhibition": "8.29%"}
{"molecule": "CSc1ccc(NC(=O)Nc2cc(C)ccn2)cc1", "activity change, negative = inhibition": "-18.9%"}
{"molecule": "N[C@H](COP(=O)(O)O)C(=O)O", "activity change, negative = inhibition": "1.24% [at 38 µM]"}
{"molecule": "C[C@H](CN(C)C)C(=O)c1ccccc1C(=O)O", "activity change, negative = inhibition": "-1.83%"}
{"molecule": "O=C(O)c1cc(-c2ccc(-c3ccc(-c4cc(C(=O)O)c5cc(Cl)ccc5n4)cc3)cc2)nc2ccc(Cl)cc12", "activity change, negative = inhibition": "-22%"}
{"molecule": "Cc1cc2nc([C@H](C)C(=O)c3ccc(Cl)cc3)c(=O)[nH]c2cc1C", "activity change, negative = inhibition": "-5.22%"}
{"molecule": "NCS(=O)(=O)O", "activity change, negative = inhibition": "2.65%"}
{"molecule": "O=C(O)CCCC[C@H]1CCSS1", "activity change, negative = inhibition": "-1.58% [at 38 µM]"}
{"molecule": "O=C(C[n+]1ccc2ccccc2c1)c1ccc2ccc3ccccc3c2c1", "activity change, negative = inhibition": "-15.5%"}
{"molecule": "COc1cc2nc(N(C)CCCNC(=O)[C@@H]3CCCO3)nc(N)c2cc1OC", "activity change, negative = inhibition": "-29.6% [at 17.2 µM]"}
{"molecule": "C[N+]1(NCC[N@@+]2(C)CCc3ccccc3C2)CCCCC1", "activity change, negative = inhibition": "-23.2%"}
{"molecule": "Oc1ccc([C@@H]2CNCCc3c2cc(O)c(O)c3Cl)cc1", "activity change, negative = inhibition": "1.42% [at 38 µM]"}
{"experiment": "NFAT Signaling Pathway (AID 444);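 also: carbachol stimulus at about its EC50 of 1 µM final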", "conditions": "Jurkat NFAT-bla M1, carbachol, beta-lactamase ratio, 5 h; at 17.2 µM (top of the series)", "method_in_brief": "as §1", "units": {"activity change, negative = inhibition": "%"}}
{"molecule": "CC(=O)N1CCN(c2ccc(OC[C@@H]3CO[C@@](Cn4ccnc4)(c4ccc(Cl)cc4Cl)O3)cc2)CC1", "activity change, negative = inhibition": -5.42}
{"molecule": "CC(C)(C)c1ccc([C@@H](O)CCCN2CCC(C(O)(c3ccccc3)c3ccccc3)CC2)cc1", "activity change, negative = inhibition": -18.2}
{"molecule": "Cc1nnc(SCC2=C(C(=O)O)N3C(=O)[C@@H](NC(=O)Cn4cnnn4)[C@@H]3SC2)s1", "activity change, negative = inhibition": 2.74}
{"experiment": "NFAT Signaling Pathway (AID 444);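 also: carbachol stimulus at about its EC50 of 1 µM final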", "conditions": "Jurkat NFAT-bla M1, carbachol, beta-lactamase ratio, 5 h; at 38 µM (top of the series)", "method_in_brief": "as §1", "units": {"activity change, negative = inhibition": "%"}}
{"molecule": "CC(=O)N1CCN(c2ccc(OC[C@@H]3CO[C@@](Cn4ccnc4)(c4ccc(Cl)cc4Cl)O3)cc2)CC1", "activity change, negative = inhibition": -20.5}
{"molecule": "CC(C)(C)c1ccc([C@@H](O)CCCN2CCC(C(O)(c3ccccc3)c3ccccc3)CC2)cc1", "activity change, negative = inhibition": -0.347}
{"molecule": "Cc1nnc(SCC2=C(C(=O)O)N3C(=O)[C@@H](NC(=O)Cn4cnnn4)[C@@H]3SC2)s1", "activity change, negative = inhibition": -2.96}
{"experiment": "Stat Signaling Pathway (AID 446);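 also: ME-180 cervical cancer cells given 40 pM IL-6 alongside compound; SIE-controlled beta-lactamase reporter measured as 460/530 nm FRET emission ratio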", "conditions": "ME-180 SIE beta-lactamase reporter, IL-6 stimulated, 5 h; at 7.69 µM (top of the series) unless noted", "method_in_brief": "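Normalization used AC90 stimulation (300 pM IL-6) and AC90 inhibition (125 nM pan-JAK inhibitor at 40 pM IL-6). The underlying signal is SIE-driven beta-lactamase in ME-180 cells after 5 h IL-6 exposure with compound.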"}
{"molecule": "COC(=O)CC[C@@H](C)[C@@H]1CC[C@@H]2[C@@H]3CC[C@H]4C[C@@H](O)CC[C@@]4(C)[C@@H]3CC[C@]21C", "activity, negative = inhibition": "23.8%"}
{"molecule": "NCCNc1ncnc2ccc(Cl)cc12", "activity, negative = inhibition": "-14.9%"}
{"molecule": "O=C(NCCO)c1ccc(Cl)cc1", "activity, negative = inhibition": "15.2%"}
{"molecule": "O=c1cc(CF)[nH]c(=S)[nH]1", "activity, negative = inhibition": "13.4%"}
{"molecule": "c1ccc2cc(-c3cc(-c4cc(-c5ccc6ccccc6c5)on4)no3)ccc2c1", "activity, negative = inhibition": "1.33%"}
{"molecule": "OC[C@H](S)CS", "activity, negative = inhibition": "5.31%"}
{"molecule": "O=C(O)c1[nH]c(=O)[nH]c(=O)c1CN1CCCCC1", "activity, negative = inhibition": "-5.07%"}
{"molecule": "CN(C)CN1C(=O)S/C(=C2/C(=O)N(CN(C)C)c3ccccc32)C1=O", "activity, negative = inhibition": "-0.139%"}
{"molecule": "NC(=O)c1ncn([C@@H]2O[C@@H](CO)[C@@H](O)[C@H]2O)n1", "activity, negative = inhibition": "-14.5% [at 38 µM]"}
{"molecule": "O=C(O)/C(=C\\c1ccccc1)c1ccccc1", "activity, negative = inhibition": "-0.514%"}
{"molecule": "NCCCc1ccc2oc3ccccc3c2c1", "activity, negative = inhibition": "0.365%"}
{"molecule": "O=C(O)c1cc(-c2ccc(-c3ccccc3)cc2)nc2cc3ccccc3cc12", "activity, negative = inhibition": "-0.262%"}
{"molecule": "N=c1ccn2c(n1)O[C@@H]1[C@@H](O)[C@H](CO)O[C@H]12", "activity, negative = inhibition": "0.604% [at 38 µM]"}
{"molecule": "CN(C)c1ccc(-c2nc(N3CCNCC3)c3ccccc3n2)cc1", "activity, negative = inhibition": "23.9%"}
{"molecule": "CN1C[C@H](c2ccccc2)C(O)([C@]2(c3ccccc3)CN(C)C[C@@H](c3ccccc3)C2=O)[C@H](c2ccccc2)C1", "note": "(some centres undefined)", "activity, negative = inhibition": "10%"}
{"molecule": "CC(CO)(CO)N=Cc1cc(I)cc(I)c1O", "activity, negative = inhibition": "-24.6%"}
{"molecule": "C[N+](C)(C)/N=C\\c1ccc(O)c(O)c1", "activity, negative = inhibition": "3.02%"}
{"molecule": "CSc1ccc(NC(=O)Nc2cc(C)ccn2)cc1", "activity, negative = inhibition": "-7.77%"}
{"molecule": "N[C@H](COP(=O)(O)O)C(=O)O", "activity, negative = inhibition": "20.2% [at 38 µM]"}
{"molecule": "C[C@H](CN(C)C)C(=O)c1ccccc1C(=O)O", "activity, negative = inhibition": "14.8%"}
{"molecule": "O=C(O)c1cc(-c2ccc(-c3ccc(-c4cc(C(=O)O)c5cc(Cl)ccc5n4)cc3)cc2)nc2ccc(Cl)cc12", "activity, negative = inhibition": "-13.1%"}
{"molecule": "Cc1cc2nc([C@H](C)C(=O)c3ccc(Cl)cc3)c(=O)[nH]c2cc1C", "activity, negative = inhibition": "-18.7%"}
{"molecule": "NCS(=O)(=O)O", "activity, negative = inhibition": "-0.0948%"}
{"molecule": "O=C(O)CCCC[C@H]1CCSS1", "activity, negative = inhibition": "-7.28% [at 38 µM]"}
{"molecule": "O=C(C[n+]1ccc2ccccc2c1)c1ccc2ccc3ccccc3c2c1", "activity, negative = inhibition": "0.433%"}
{"molecule": "COc1cc2nc(N(C)CCCNC(=O)[C@@H]3CCCO3)nc(N)c2cc1OC", "activity, negative = inhibition": "2.71% [at 17.2 µM]"}
{"molecule": "C[N+]1(NCC[N@@+]2(C)CCc3ccccc3C2)CCCCC1", "activity, negative = inhibition": "7.24%"}
{"molecule": "Oc1ccc([C@@H]2CNCCc3c2cc(O)c(O)c3Cl)cc1", "activity, negative = inhibition": "18.7% [at 38 µM]"}
{"molecule": "O=C1C=C(N2CCN(c3ccccn3)CC2)C(=O)c2c(O)ccc(O)c21", "activity, negative = inhibition": "-4.42%"}
